Shown are actives, neighbours in structure and some others; about 3.5% of the full set was active somewhere.
BoNT F protease = blocks Botulinum neurotoxin F light chain protease; Multiplex microsphere protease cleavage assay, flow cytometry; inhibition, % at 10 µM; 360,000 tested, 0.22% active; AID 588497; in the data active means inhibition above about 35%, passing the limit was not always enough; inconclusive means no clear call, values can overlap the other calls; further: plate controls were buffer without enzyme for full effect and enzyme alone for no effect
Autofluor counter = compound fluorescence in toxin protease inhibitor counterscreen; compound autofluorescence counterscreen, microsphere flow cytometry; stronger effect = higher value; fluorescence intensity (no concentration beside the values); 360,000 tested, 3.1% active; AID 624483; in the data active means fluorescence intensity above about 16000; inconclusive means no clear call, values can overlap the other calls
BoNT A protease = blocks Botulinum neurotoxin A light chain protease; inhibition, % at 10 µM; 360,000 tested, 0.17% active; AID 588499; multiplex microsphere protease substrate cleavage, flow cytometry; further: plate controls were buffer without enzyme for full effect and enzyme alone for no effect
Anthrax LF prot = blocks Bacillus anthracis lethal factor protease; multiplex microsphere protease cleavage assay, LF; inhibition, % at 10 µM; 360,000 tested, 0.12% active; AID 588501; further: plate controls were buffer without enzyme for full effect and enzyme alone for no effect
Target sequence (P15917 whole entry, looked up): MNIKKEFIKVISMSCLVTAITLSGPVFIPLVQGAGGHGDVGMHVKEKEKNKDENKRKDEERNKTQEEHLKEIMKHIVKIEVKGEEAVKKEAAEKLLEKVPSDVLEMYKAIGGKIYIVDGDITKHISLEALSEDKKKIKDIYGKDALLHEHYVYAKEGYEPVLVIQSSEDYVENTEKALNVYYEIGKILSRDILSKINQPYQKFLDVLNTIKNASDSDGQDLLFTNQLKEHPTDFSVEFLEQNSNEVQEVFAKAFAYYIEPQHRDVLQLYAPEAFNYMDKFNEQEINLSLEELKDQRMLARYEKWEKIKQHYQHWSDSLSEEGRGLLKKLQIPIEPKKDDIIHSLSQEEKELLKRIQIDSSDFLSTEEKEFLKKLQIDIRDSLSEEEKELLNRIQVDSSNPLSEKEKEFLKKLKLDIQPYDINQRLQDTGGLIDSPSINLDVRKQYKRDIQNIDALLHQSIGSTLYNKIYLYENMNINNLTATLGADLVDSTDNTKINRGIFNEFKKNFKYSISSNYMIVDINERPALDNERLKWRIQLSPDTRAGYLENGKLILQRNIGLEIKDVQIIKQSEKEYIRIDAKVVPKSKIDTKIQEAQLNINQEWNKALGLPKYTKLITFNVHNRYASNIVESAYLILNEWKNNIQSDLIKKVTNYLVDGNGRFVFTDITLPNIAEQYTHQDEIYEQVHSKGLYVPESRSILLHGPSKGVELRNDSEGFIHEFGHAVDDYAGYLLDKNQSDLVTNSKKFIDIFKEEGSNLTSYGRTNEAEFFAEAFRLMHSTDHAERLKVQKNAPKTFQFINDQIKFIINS
* = called active by the depositor; ? = inconclusive. Unless noted, no stated cut-off is given here; in the data, active means inhibition above about 30%; inconclusive means no clear call, values can overlap the other calls; inactive means below that.

SMILES | BoNT F protease | Autofluor counter | BoNT A protease | Anthrax LF prot
CCOC(=O)c1[nH]c(COC(=O)CCOc2ccccc2OC)c(C(=O)OCC)c1C | -5 | 23144* | ? | -1
O=C(NCC1CCCO1)c1ccc(CS(=O)(=O)c2ccc(Br)cc2)o1 (stereo not drawn) | 3 | 6069 | 0 | -3
O=C(CCCC(=O)OCC(Cl)=C(Cl)Cl)Nc1ccc(F)cc1 | -14 | 2498 | 0 | -5
Cc1ccc(S(=O)(=O)c2c(N)n(CCCO)c3nc4ccccc4nc23)cc1 | -2 | 2616 | 0 | -9
Cc1cc(C)cc(NC(=O)C2CCCN(c3nccc(C)n3)C2)c1 (stereo not drawn) | 1 | 16127* | 0 | -4
O=C(Nc1ccc2ccccc2c1)c1cn(-c2ccccc2)nc1-c1cccs1 | -7 | 16591* | 0 | -3
CCOC(=O)CN1C(=O)C(O)(CC(=O)c2cccc(OC)c2)c2ccccc21 (stereo not drawn) | 1 | 23744* | -1 | -4
Cc1c(C(=O)N2CCN(C)CC2)oc2c1C(=O)CC(C)(C)C2 | 5 | 21465* | 4 | -6
CC(=O)C(C)Oc1ccc2c3c(c(=O)oc2c1)CCCCC3 (stereo not drawn) | 2 | 19944* | ? | -1
Cc1ccc(S(=O)(=O)N2CCN(C(=O)COC(=O)COc3ccccc3)CC2)cc1 | 2 | 20093* | 0 | -1
CCSC1=C(C#N)C2(CCCCC2)C(C#N)=C(N)N1 | 0 | 4647 | 0 | -3
O=S1(=O)CC(N2CCN(CC3CC3)CC2)CN1Cc1ccccc1 (stereo not drawn) | -2 | 5119 | 0 | 6
O=C(O)CCCC(=O)Nc1cccc(-c2nc3ccccc3[nH]2)c1 | -3 | 16669* | 0 | 3
O=C(O)CCC(=O)c1ccc2sc3ccccc3c2c1 | 1 | 2703 | 0 | 3
COc1ccc(NC(=O)c2oc3ccccc3c2NC(=O)c2ccco2)c(OC)c1 | -4 | 23875* | -2 | -1
Cc1c(NC(=O)CSc2nnnn2-c2ccc(O)cc2)c(=O)n(-c2ccccc2)n1C | -4 | 23720* | ? | -2
CC(=NCc1cccnc1)c1c(O)n(Cc2ccccc2)c(=O)[nH]c1=O | 2 | 5958 | -1 | -2
CCc1nccn1CCC(=O)N1CCCC(N2CCN(c3cccc(Cl)c3)CC2)C1 (stereo not drawn) | 5 | 6244 | 0 | -2
O=C1/C(=C/c2ccc([N+](=O)[O-])cc2)C=C(c2ccccc2)N1c1ccc(O)cc1 | -4 | 22121* | 1 | -14
N#C/C(=C\c1c(Cl)cccc1Cl)c1nc2ccccc2o1 | 49* | 6198 | 8 | 8
CC(C)C(=O)N=C1SC2CS(=O)(=O)CC2N1Cc1ccccc1 (stereo not drawn) | -1 | 1997 | -1 | 0
c1ccc(-n2c(-c3ccncc3)nnc2-c2ccco2)cc1 | 4 | 16681* | 0 | -2
C=CCn1c(=NC(=O)c2cc(-c3cccs3)nc3ccccc23)sc2cc(S(N)(=O)=O)ccc21 | 5 | 2634 | 18 | 8
Cn1ccc2c(-c3ccc(C(F)(F)F)cc3)cc3c(c21)C1CCC3O1 (stereo not drawn) | 6 | 5675 | 1 | -3
CCC(C)c1ccc(NC(=O)CC(C)=O)cc1 (stereo not drawn) | -3 | 22794* | ? | -2
SMILES | BoNT F protease | Autofluor counter | BoNT A protease | Anthrax LF prot
Oc1cc2ccccc2cc1-c1n[nH]c(=S)n1Cc1ccco1 | -7 | 4414 | 0 | -1
CCc1ccc(/C=C2/SC(=S)N(CCC(=O)Nc3cccnc3)C2=O)cc1 | -2 | ? | 13 | 6
CC12CCC(C(=NO)C1=O)C2(C)C (stereo not drawn) | 7 | 3514 | 0 | 3
Cc1c(NC(=O)CSc2nc3ccccc3n2C)c(=O)n(-c2ccccc2)n1C | 0 | 3319 | -1 | 1
CS(=O)(=O)NC1c2cccc3cccc(c23)C1N1CCOCC1 (stereo not drawn) | -3 | 8047 | -1 | -1
O=C(O)c1ccc(-c2ccc(OS(=O)(=O)c3ccccc3F)cc2)cc1 | 8 | 5387 | -1 | -2
O=C(c1cccc(S(=O)(=O)N2CCOCC2)c1)N1CCCCCC1 | -2 | 23147* | -2 | 2
Cc1ccc(NC(=O)c2cccc(N3C(=O)C4C5CCC(C5)C4C3=O)c2)c(C)c1 (stereo not drawn) | 1 | 2470 | 0 | 0
COc1ccc(C(=O)NCC(=O)N2CCCCC2)cc1OC | 1 | 3383 | 0 | -1
Cc1ccc(NCN2C(=O)C3CC=C(Cl)CC3C2=O)cc1 (stereo not drawn) | -3 | 2906 | 0 | -1
CC(=O)OCC[C@H](NS(=O)(=O)OCC(Cl)(Cl)Cl)c1ccccc1 | 7 | 3719 | 0 | 9
CCOC(=O)c1cc(NC(=O)CC(C)(C)CC(=O)O)ccc1N1CCCCC1 | ? | 4480 | -2 | 6
CSc1nsc(SCC(=O)Nc2c(C)n(C)n(-c3ccccc3)c2=O)n1 | 1 | 20801* | 2 | 1
Nc1ccn([C@@H]2O[C@H](CNCc3ccc(C#CCCO)cc3)[C@@H](O)[C@H]2O)c(=O)n1 | -3 | 3804 | 0 | -4
COc1ccc(C(=O)N2CCN(S(=O)(=O)c3ccc(Cl)cc3)CC2)cc1OC | 8 | 21574* | 4 | 4
CC(=O)Oc1ccc2c(c1)Oc1cc(OC(C)=O)ccc1C21OC(=O)c2ccccc21 | -123 | 17180* | -15 | -57
CSc1ncccc1C(=O)OCC(=O)Nc1cccc(S(=O)(=O)N2CCOCC2)c1 | -5 | 4141 | 0 | -5
Cc1c(NC(=O)CSc2nc3ccccc3c(=O)n2C(C)C)c(=O)n(-c2ccccc2)n1C | -6 | 8912 | -3 | 0
C=CCOC(=O)COc1ccc2c(C)c(CC)c(=O)oc2c1 | -3 | 23645* | -1 | -1
CC(C)OC(=O)c1c(NC(=O)CCC(=O)O)sc2c1CCCCC2 | -1 | 2443 | 0 | -2
Cc1ccc(C(=O)O/N=C(\N)c2cccc([N+](=O)[O-])c2)cc1 | -2 | 19951* | -1 | -1
O=C(Nc1cccnc1)c1noc2c1CCCC2 | -14 | 26961* | -11 | -6
Cc1cccc2c1NC(=O)/C2=C\C(=O)c1cccs1 | -5 | 23425* | ? | -2
COc1ccc(C(=O)Nc2ccnn2C2CCN(C(=O)c3cccnc3)CC2)cc1 | -11 | 4697 | 0 | 1
Cn1nc(-c2ccc(N3CCCCC3)c(NC(=O)c3ccco3)c2)c2ccccc2c1=O | -2 | 23305* | ? | -2
SMILES | BoNT F protease | Autofluor counter | BoNT A protease | Anthrax LF prot
O=c1sc(Nc2ccccc2)nc2ccsc12 | 0 | 19370* | ? | -5
CCOC(=O)c1ccc(N/C=C\C(=O)c2cccc(OC)c2)cc1 | -7 | 2027 | 0 | -3
COc1ccccc1OCC(=O)Nc1ccc(NC(=O)COc2ccccc2OC)cc1 | -1 | 4387 | 1 | -7
CC(C)NS(=O)(=O)c1ccc(N2C(=O)c3ccccc3C2=O)cc1 | 4 | 19293* | 3 | -3
CCOC(=O)CSc1nnnn1-c1cc(OC)ccc1OC | 0 | 16299* | 0 | -2
O=C(O)c1ccc([N+](=O)[O-])c2c1C(=O)c1ccccc1C2=O | ? | 20562* | ? | -49
CCn1c(CNC(=O)c2cccs2)nnc1SCC(=O)NCCc1ccccc1 | 1 | 24231* | ? | -2
COc1ccc2nc(NN=C(C)c3ccccn3)cc(C)c2c1 | -3 | 2908 | 9 | 18

Compound activity (PubChem)
